# From PubChem BioAssay
# HP1b chromo inh: HTS for Inhibitors of HP1-beta Chromodomain Interactions with Methylated Histone Tails. AlphaScreen HP1-beta / biotin-H3K9me3 peptide binding. Potency, µM (highest dose often 114 µM), actives largely listed as inhibitors. 0.56% of 390,000 active; also: nearly all actives have a fitted effect of over 70% in size
# Target sequence (P83916 whole entry, looked up): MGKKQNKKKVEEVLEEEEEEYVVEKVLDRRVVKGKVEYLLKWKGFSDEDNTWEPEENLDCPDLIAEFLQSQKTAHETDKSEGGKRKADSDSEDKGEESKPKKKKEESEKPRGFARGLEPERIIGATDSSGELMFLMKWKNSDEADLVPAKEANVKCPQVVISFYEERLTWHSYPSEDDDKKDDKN
#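 Compound inhibition of the preformed complex between 50 nM HP1-beta and 50 nM biotinylated H3K9me3 peptide was read by AlphaScreen. Buffer was PBS pH 7.4 with 0.01% Tween-20. Incubations ran 30 min at room temperature, with 10 ug/mL donor/acceptor beads.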
# JMJD2A Tudor: qHTS Assay for Inhibitors of JMJD2A-Tudor Domain; Potency, µM (series often up to 114 µM), hits mostly inhibitors; 4.4% of 390,000 active; Lysine-specific demethylase 4A (Homo sapiens), O75164; AlphaScreen JMJD2A-Tudor / H3K4me3 peptide binding; also: nearly all actives have a fitted effect of over 50% in size
# Sfp inh: qHTS Assay for Inhibitors of Bacillus subtilis Sfp phosphopantetheinyl transferase (PPTase) | 4'-phosphopantetheinyl transferase ffp (Bacillus subtilis), Q9F4F7 | Biochemical Sfp PPTase activity, qHTS | Potency, µM, actives largely listed as inhibitors | 3.5% of 310,000 active | AID 1490, 2009;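 also: the enzyme is Sfp with the accession as filed and its product quenches rhodamine fluorescence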
#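 Fluorescence-quenching assay with 15 nM Sfp, 5 uM rhodamine-CoA and 12.5 uM BHQ-2-labelled ybbR peptide in pH 7.6 Hepes/MgCl2 buffer. Enzyme was pre-incubated with compound for 15 min at room temperature. Rate was taken from the 30-min fluorescence change (525/598 nm).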
# L3MBTL1 inh: qHTS Assay for the Inhibitors of L3MBTL1 | Lethal(3)malignant brain tumor-like protein 1 (Homo sapiens), Q9Y468 | AlphaScreen L3MBTL1–H3K9me1 peptide binding | Potency, µM (series often up to 57.1 µM), most hits filed as inhibitors | 0.66% of 230,000 active | AID 485360, 2010; also: nearly all actives have a fitted effect of over 60% in size
#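 L3MBTL1 50 nM + b-AHA-H3(1-15)K9me1 75 nM, 30 min RT; compound added, 30 min RT; streptavidin donor/Ni-chelate acceptor beads 10 ug/mL each final, 30 min RT dark; AlphaScreen read.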
# BAZ2B block: qHTS Assay for Inhibitors of BAZ2B. Bromodomain adjacent to zinc finger domain protein 2B (Homo sapiens), Q9UIF8. AlphaScreen BAZ2B-H3K14Ac peptide displacement. Potency, µM (series often up to 114 µM), actives largely listed as inhibitors. 4.4% of 360,000 active. AID 504333, 2011; also: nearly all actives have a fitted effect of over 60% in size
#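 AlphaScreen displacement: compounds (up to 110uM) incubated 30 min at room temperature with a preformed 50 nM BAZ2B/50 nM biotinylated H3K14Ac peptide complex in PBS pH 7.4 with Tween-20. Donor and acceptor beads at 10 ug/mL final added, 20 min light-protected before reading.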
# G9a block: qHTS Assay for Inhibitors of Histone Lysine Methyltransferase G9a; AID 504332, 2011; 8.8% of 350,000 active; G9a H3K9 monomethylation, AlphaScreen, 2 h; Histone-lysine N-methyltransferase EHMT2 (Homo sapiens), Q96KQ7; Potency, µM (series often up to 102 µM), actives largely listed as inhibitors; also: nearly all actives have a fitted effect of over 75% in size
# Target sequence (Q96KQ7 913-1193 limits assumed): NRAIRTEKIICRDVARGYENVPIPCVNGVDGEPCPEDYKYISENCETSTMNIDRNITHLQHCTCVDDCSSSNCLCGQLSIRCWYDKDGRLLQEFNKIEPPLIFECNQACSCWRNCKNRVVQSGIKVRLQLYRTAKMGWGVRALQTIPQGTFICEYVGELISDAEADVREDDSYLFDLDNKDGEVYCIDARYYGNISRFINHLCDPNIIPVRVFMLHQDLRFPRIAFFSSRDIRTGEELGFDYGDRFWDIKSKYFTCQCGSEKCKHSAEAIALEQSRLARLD
#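 Readings reflect AlphaScreen signal from monomethyl-H3K9 antibody detection. HMT at 20 nM; substrate b-H3K9 500 nM; cofactor SAM 20 uM; 2 h RT reaction; compounds tested as titrations in qHTS with 15 min preincubation.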
# Numbers stand for hits; 0 = inactive; ? = inconclusive; - = no result given; ! = repeats disagree; [ ] = dose if it differs, or a comment. An excerpt weighted towards active compounds, which were near 12% of everything screened. Calls follow the shape of the dose curve; as a rule, active = well fitted curve in the direction sought with a large enough effect; inconclusive = small, poorly fitted or top-dose-only effect, or another doubt; inactive = no such curve, though single readings can be large; an effect the other way counts as inactive or inconclusive.
SMILES,HP1b chromo inh,JMJD2A Tudor,Sfp inh,L3MBTL1 inh,BAZ2B block,G9a block
Cc1ccc(C)c(-c2ccc(C(=O)O)o2)c1,-,-,112µM,-,-,?
Cc1noc(C)c1CSc1nnc(-c2ccccc2F)n1CCc1ccccc1,0,0,0,0,0,40µM
Cc1ccc(C(=O)NN2C(=O)c3ccc(S(=O)(=O)c4ccc(C(=O)O)cc4)cc3C2=O)cc1,0,16µM,0,-,0,?
COc1ccc(N2CCN(C(=S)NC(=O)c3cccs3)CC2)c([N+](=O)[O-])c1,?,50µM,0,0,?,32µM
Cc1ccc(NCc2cccn2-c2nnc(N3CCCCCC3)s2)cc1,0,?,-,-,0,0
CC1(c2ccc3noc(-c4ccc(Cl)cc4)c3c2)OCCO1,0,0,?,0,0,0
CCOC(=O)c1ccc(NC(=O)CCCn2nc(C)c3sc4ccccc4c3c2=O)cc1,0,0,-,-,0,0
CCn1cc(/C=C/C(=O)Nc2ccn(Cc3c(F)c(F)cc(F)c3F)n2)cn1,0,0,28µM,0,0,45µM
Cc1ccc(NC(=S)NC(=O)c2ccccc2)cc1NC(=S)NC(=O)c1ccccc1,0,0,25.1µM,0,0,?
CCN(Cc1ccccc1)S(=O)(=O)c1ccc(C(=O)N(CCCN(C)C)c2nc3c(F)cccc3s2)cc1,0,?,79µM,-,?,?
COc1ccc(-c2cc3c(=O)n(CC(=O)Nc4cc(F)ccc4F)ccn3n2)cc1OC,0,0,-,-,0,0
Cn1nnnc1NC(=O)c1ccccc1Cl,0,?,0,-,50.1µM,39.8µM
Cc1nn(C(C)(C)C)c(OC(=O)C(C)(C)C)c1Sc1ccccc1,0,0,-,-,0,0
Cc1cc2nc(-c3ccc(NC(=O)c4ccc(OCC(C)C)cc4)cc3)oc2cc1C,0,0,-,-,0,0
Nc1nonc1NN=C1CCCCC1,0,0,79µM,0,0,0
COc1ccc(C/C(C)=N/NC(=S)Nc2ccccc2F)cc1,?,?,0,0,0,?
CCCc1cc(=O)[nH]c2nnc(SCC(=O)Nc3cccc(C)c3)n12,0,0,-,-,0,0
CCOC(=O)CCc1c(C)nc(SCCCn2c(=O)[nH]c3ccccc32)c(C#N)c1C,0,28µM,0,0,0,?
Cn1nnnc1SCC(=O)c1ccc(Br)s1,0,0,0,0,0,-
Cc1cccc(NC(=S)NNC(=S)NC2CCCCC2)c1C,0,0,?,0,0,1.3µM
Cn1ccc2cc(S(=O)(=O)N3CCC(C(=O)NCCc4ccccc4)CC3)ccc21,0,0,-,-,0,0
S=c1nc(C2CCCCC2)n(-c2ccccc2)[nH]1,0,16µM,0,-,0,3.5µM
O=[N+]([O-])c1ccc(/C=N/N/C(=N/c2ccccn2)c2ccccn2)cc1,0,0,45µM,0,0,0[12.7 µM]
O=C(NC1CCCC1)C(c1cccnc1)N(C(=O)c1csnn1)c1ccccc1Cl (stereo not drawn),0,50.1µM,0,-,0,0
O=C(O)CSc1nnc(CNc2cccc(C(F)(F)F)c2)n1Cc1ccco1,0,0,40µM,0,?,0
SMILES,HP1b chromo inh,JMJD2A Tudor,Sfp inh,L3MBTL1 inh,BAZ2B block,G9a block
CC(C)/C=N/Nc1nc(-c2ccc(Br)cc2)cs1,0,0,79µM,0,?,0
CCCCCCC(=O)Nc1c(O)c2ccccc2[nH]c1=O,0,0,50µM,0,?,?
CCN(CC)CCOC(=O)c1ccc(NC(=O)c2cc3c(=O)n(CC)c4ccccc4c3s2)cc1,0,0,-,-,0,?
COC(=O)[C@@H]1C=C[C@H](C)[C@H](CCOc2ccccc2)O1,-,-,0,-,-,-
Cc1ccc(CNC(=O)CN2CCCC(C)C2)cc1 (stereo not drawn),0,0,0,-,0,0
CS(=O)(=O)c1ccccc1-c1nc(-c2cc(C(F)(F)F)cc(C(F)(F)F)c2)no1,0,0,44.7µM,0,0,0
COc1cccc(CNC(=O)c2cc(S(=O)(=O)N3CCCCC3)cn2C)c1,0,0,-,-,0,0
CCc1cccc(C)c1NC(=S)NCc1ccccc1,0,0,0,0,0,0
CCOC(=O)c1c(=O)n(O)c2ccc(C)cc2[n+]1[O-],0,89µM,0,0,?,50µM
CCC1c2ccc(C)n2CCN1C(=O)Nc1ccccc1C(=O)OC (stereo not drawn),0,0,0,0,0,50.1µM
Cc1ccnc(NC(c2ccccn2)c2c(C)[nH]c3ccccc23)c1 (stereo not drawn),?,56µM,?,0[11.4 µM],0,?
CC(=O)c1ccc(NC(=S)NNC(=O)NC2CCCCC2)cc1,0,0,16µM,0,?,8.9µM
O=c1c2c(nc3c(-c4ccc(Cl)cc4)c[nH]n13)CCC2,?,0[11.4 µM],?,0,0,56µM
COCCCn1c(Cc2csc(Nc3ccc(F)cc3)n2)nnc1SCC(N)=O,0,?,50µM,-,?,?
CC(O)CNCCNCc1cccs1 (stereo not drawn),0,?,0,0,0,5.62µM
FC(F)(F)c1cc(-c2ccco2)nc(NCc2ccccc2)n1,0,0,20µM,0,0,?
O=C1/C(=C/c2ccccc2)SC(=S)N1CC(=O)N1CCCCC1c1cccnc1 (stereo not drawn),0,35µM,0,-,32µM,40µM
COc1ccc(/C=C/C(=O)Nc2sc3c(c2C(N)=O)CCC(C)C3)cc1OC (stereo not drawn),0,0,-,-,0,0
O=C(Nc1ccccc1C(=O)N1CCN(c2cccc(Cl)c2)CC1)C1=CSCCO1,0,0,0,-,71µM,0
CSc1nnc(N2C(=O)C(O)=C(C(=O)c3ccco3)C2c2ccccc2F)s1 (stereo not drawn),0,50.1µM,0,-,0,0[0.0925 µM]
CC1(C)OC(=O)C2(Cc3ccc(Cl)cc3N3CCCCC32)C(=O)O1 (stereo not drawn),0,0,-,-,-,-
COc1ccccc1-c1nc(SCC(=O)NCc2ccccc2)c2c(=O)n(C)c(=O)n(C)c2n1,0,0,-,-,0,0
S=c1sc2c(Cl)ncnc2n1-c1ccccc1,0,0,0,-,0,45µM
COc1ccc(CNC(=O)C(C#N)c2nc3ccccc3nc2N2CCN(C)CC2)cc1 (stereo not drawn),?,71µM,0,-,50µM,?
CCOc1ccccc1NC1=C(Cl)C(=O)N(c2ccc(OC)cc2)C1=O,0,?,0,0,?,?
CCCCn1c(N)c(N(CCOC)C(=O)C2CCN(C(=O)c3ccc(Cl)cc3)CC2)c(=O)[nH]c1=O,0,0,-,0,0,56.2µM
O=C(Cn1c(SCCOc2ccccc2Cl)nc2ccccc21)N1CCCCC1,0,?,-,-,?,?
O=C(NCc1ccc(Cl)cc1Cl)c1ccc2nc[nH]c2c1,0,0,0,0,?,?
C/C(O)=C(\C#N)c1nnc2n1CCCCC2,0,?,?,0,56µM,10µM
c1ccc(-c2noc(-c3cccc4ccccc34)n2)cc1,0,0,0,0,0,0[12.7 µM]
